Measurements published in paper PMC8159961, “Exploring protein hotspots by optimized fragment pharmacophores” (Nature Communications, 2021).

Target: thrombin (human, UniProt P00734)
Assay: primary screen, binary call; higher = more effect of the substance
Design: screenings were carried out in duplicate in one independent experiment
Settings: 200 µM; call rule not given here
Method: Protease inhibitory assays were performed in transparent microtiter plates in a final volume of 200 µL with the use of chromogenic substrates. The reaction rates in the absence and in the presence of the inhibitor were measured; screenings were carried out in duplicate in one independent experiment and Ki values were determined in triplicate in two independent experiments.

Thrombin, inactive:
c1ccc(Nc2nncs2)cc1 0, O=C1CNCCN1c1ccccc1 0, C1=C[C@H]2O[C@@H]1c1ccccc12 0, CS(=O)(=O)c1ccc(OC(F)(F)F)cc1 0, COc1ccc(C2=CCNCC2)cc1 0, CC(CN)N1CCc2sccc2C1 (centres unmarked) 0, CCN(CC)c1cccc(C)c1 0, Cn1c(N)nc2ccccc21 0, O=C1CC(CSc2ccc(Cl)cc2)=NN1 0, O=C1CCC(=O)N(c2ccccc2)N1 0, O=C1CCN(c2ccccn2)CC1 0
